# Source: PubChem BioAssay (National Center for Advancing Translational Sciences (NCATS))
# Gal4-VP16 FLuc – VP16 counterscreen qHTS for inhibitors of ROR gamma transcriptional activity. Drosophila S2 Gal4-VP16 UAS-luciferase, luminescence, 20 h. Potency, µM (series often up to 53.6 µM), usual class: inhibitors. actives 3.5% (n = 310,000);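 also: Gal4-VP16 expression switched on by copper sulfate through the metallothionein promoter; nearly all actives have a fitted effect of over 50% in size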
# KinaseGlo FLuc – Counterscreen for Luciferase (Kinase-Glo TM) Inhibition. Potency, µM (top dose mostly 38.3 µM), most hits filed as inhibitors. actives 0.28% (n = 200,000). Luciferin 4-monooxygenase (Photuris pensylvanica), Q27757. Kinase-Glo luciferase, ATP luminescence, 8 min. AID 1379, 2008; also: nearly all actives have a fitted effect of over 60% in size
#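 Luminescence was the read-out, taken after 8-minute incubation at ambient temperature. Luciferase turned over luciferin with 10 uM ATP in imidazole pH 7.2 buffer containing KCl, MgCl2, Tween 20 and BSA.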
# RORg inh – qHTS for inhibitors of ROR gamma transcriptional activity; Drosophila S2 Gal4-RORgamma UAS-luciferase reporter, 20 h; actives 5.4% (n = 310,000); Nuclear receptor ROR-gamma (Mus musculus), P51450; AID 2551, 2010; Potency, µM (titrated, usually from 53.6 µM), actives largely listed as inhibitors; also: nearly all actives have a fitted effect of over 60% in size
# Target sequence (P51450 whole entry, looked up, the tested form may be a part): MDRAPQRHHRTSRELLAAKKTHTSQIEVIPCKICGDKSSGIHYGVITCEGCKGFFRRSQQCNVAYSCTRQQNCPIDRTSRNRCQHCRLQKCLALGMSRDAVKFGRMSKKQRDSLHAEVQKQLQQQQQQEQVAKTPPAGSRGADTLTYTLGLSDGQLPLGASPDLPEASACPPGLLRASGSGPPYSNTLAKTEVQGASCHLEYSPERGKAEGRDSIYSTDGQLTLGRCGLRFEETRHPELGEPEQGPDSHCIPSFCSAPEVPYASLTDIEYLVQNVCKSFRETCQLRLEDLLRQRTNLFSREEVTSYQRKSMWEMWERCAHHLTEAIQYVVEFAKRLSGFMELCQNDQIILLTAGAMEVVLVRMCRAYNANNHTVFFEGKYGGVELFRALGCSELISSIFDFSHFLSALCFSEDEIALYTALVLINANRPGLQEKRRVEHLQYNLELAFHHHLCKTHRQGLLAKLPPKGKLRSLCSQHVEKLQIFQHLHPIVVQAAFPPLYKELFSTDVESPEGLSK
#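 Stably transfected Drosophila Schneider cells are the test system, with ROR gamma fused to Gal4 and luciferase under UAS control; luminescence is read after 20 hr of 700 uM copper sulfate induction at ambient temperature.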
# A number is an active result; – = inactive; ? = inconclusive; · = no result given; [ ] = dose if it differs, or a comment. Only some compounds are listed: those with a hit (about 6.2% of all), similar ones and a draw of the others. Calls follow the shape of the dose curve; as a rule, active = well fitted curve in the direction sought with a large enough effect; inconclusive = small, poorly fitted or top-dose-only effect, or another doubt; inactive = no such curve, though single readings can be large; an effect the other way counts as inactive or inconclusive.
SMILES,Gal4-VP16 FLuc,KinaseGlo FLuc,RORg inh
C=C(C)C(=O)N1CC2(CC(c3cccc(NC(=O)CC)c3)=NO2)C[C@H]1C(N)=O (stereo partly specified),–,·,–
O=C(O)c1ccccc1C(=O)NCCc1ccc(Cl)cc1,–,–,–
O=C(CSc1nnc(-c2cccnc2)s1)Nc1ccc(C(=O)O)cc1,–,–,–
COc1ccc(C(=O)NCc2cn3ccsc3n2)cc1OC,–,–,–
O=C(Nc1nc2ccccc2[nH]1)c1cccs1,13µM,?,5µM
CCOC(=O)C1(CCOc2ccccc2)CCN(Cc2nccn2CC)CC1,?,·,5µM
CC(C)c1ccc2c(c1)CC[C@H]1[C@](C)(CN)CCC[C@]21C,?,–,11.2µM
Cn1cc(C(=O)N/N=C/c2c(O)ccc3ccccc23)ccc1=O,–,–,–
COc1cc(-c2nc3ccc4ccccc4c3c3c2CCC3)cc(OC)c1OC,22.4µM,–,5.62µM
CCCC[C@@H](CN[C@H](C)CNC)NCC1CCC(C(C)(C)C)CC1 (stereo partly specified),–,·,11.2µM
CCN(CC)CCNC(=O)c1ccc(N2CCCCC2)c(NS(=O)(=O)c2ccc(C)cc2)c1,–[0.365 µM],–,–
C=C(C)C(=O)OCCOC(=O)C(=C)C,–,·,–
S=C(Nc1ccc(Oc2ccccc2)cc1)NC1CCCCCC1,3.16µM,–,1.78µM
CCC(C)c1ccc(NC(=S)Nc2ccc(OC)cc2C)cc1 (stereo unspecified),?,–,–
CCN(CCO)C[C@H]1CCC[C@H]2CCCC[C@@H]21,·,–[7.66 µM],·
COc1ccc(CC(=O)NC(C)(C)CC(C)=O)cc1OC,–,–,–
COc1cccc(C(=O)NCC(=O)N2CCC3(CC2)NCCc2[nH]cnc23)c1OC,–,·,–
COC(=O)N/N=C/c1cn(Cc2c(Cl)cccc2Cl)c2ccccc12,–,–,–
CC(C)OCCCN1C=C2C(=O)C(C)(OC(=O)C3CCCC3)C(=O)C=C2C=C1c1ccsc1 (stereo unspecified),·,–[7.66 µM],·
O=C(NC(=S)Nc1cccnc1)c1cccs1,–,–,10µM
Cc1ccc(CN(Cc2ccco2)C(=S)Nc2ccccc2C)cc1,–,–,?
COC(=O)c1cc(COc2ccc3c4c(c(=O)oc3c2)CCC4)c(C)o1,–,–,–
CCc1ccccc1N(C(C)=O)c1nc(CN=C=S)cs1,–,–,–
Cc1sc(NC(=O)c2c(F)cccc2F)nc1-c1ccccc1,–,·,?
CCCc1ccc2oc(C(=O)N3CCN(c4cnccn4)CC3)c(C)c2c1,–,·,–
SMILES,Gal4-VP16 FLuc,KinaseGlo FLuc,RORg inh
Cc1ncsc1CCOC(=O)c1ccc(N2CCOCC2)c([N+](=O)[O-])c1,4µM,–,?
O=C(O)Cc1ccc(NC(=O)c2ccc(NC(=O)C3CC3)cc2)cc1,–,·,–
O=C(Nc1ccc(Cl)cc1)Nc1cccc(C(=O)O)c1,1.41µM,–,3.16µM
COc1ccccc1CNc1ncncc1-c1ccccc1OC,16µM,·,?
COc1ccc(-c2nnc3n2N=C(c2ccc(OC)c(OC)c2)CS3)c(OC)c1,–,·,–
Cc1onc(-c2c(F)cccc2Cl)c1C(=O)N1CCCCC1,–,·,–
C/C(=N\Nc1ccc2nncn2n1)c1ccco1,–,·,–
O=c1[nH]c(Cc2cccs2)nc2scc(-c3ccc(Cl)cc3)c12,–,·,?
CCOC(=O)c1sc(NC(=O)CNCc2cccnc2)c(C(=O)OCC)c1C,–,–,–
Cc1c(C)c2ccc(OCC(=O)NCCN3CCOCC3)c(C)c2oc1=O,–,·,–
CCC(=O)N1C(Cc2ccccc2)COC1(C)C (stereo unspecified),–,–,–
